The structures appear in SMILES notation. Screen size: about 7,400 compounds; about 4,100 (55%) were called active. So high a share suggests a set chosen from earlier hits. The list is a sample of the results. Unmarked numbers belong to inactive results.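 The calls were made as follows: active = inhibition of yeast growth at or above a set limit in either of two repeat tests at 20 µM; inactive = the rest.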

The nature of the assay: tim10-1 ts yeast growth inhibition, retested – single concentration, luminescence, S. cerevisiae, confirmation (AID 463213).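 Also: tim10-1 mutant grown at permissive 25 °C to find synthetic lethal compounds; 0% = DMSO yeast wells and 100% = medium wells without yeast.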 The following applies: S. cerevisiae tim10-1 ts strain growth, BacTiter-Glo, 24 h; at 20 µM; stronger effect = higher value.
One may read the inhibition as the change of the read-out against control, counted positive when it falls. As for `COc1ccc(Oc2cn[nH]c2-c2ccc(OC)cc2O)cc1`, the inhibition was 39.3% (active). Then `Cc1[nH]n(C(N)=S)c(=O)c1N=Nc1ccc(Cl)cc1Cl`, with 61.3% (active); and `CCCc1nc2c(c(=O)c3ccccc3n2C)c(=O)n1C1CCCCCC1`, with 28.5%. As for `CC(Nc1nc(C(F)(F)F)nc2ccccc12)c1cccs1` (stereo not given), the inhibition was 30.1% (active). As to `O=C(/C(=C/c1cccc(Cl)c1)c1nc2ccccc2[nH]1)c1ccccc1`, the inhibition was 38.7% (active). Then `COc1ccc(OC)c2sc(NC(=O)C3COc4ccccc4O3)nc12` (stereo not given), with 23.6%; and `CCCCC(=O)Nc1nc(C)c(-c2csc(Nc3ccc(Cl)cc3)n2)s1`, with 31% (active); and `Fc1ccc(N2CCN(Cc3cnc(Oc4ccc(Br)cc4)s3)CC2)cc1`, with 28.4%. In the case of `CCOc1cccc(-c2nn3c(-c4ccccn4)nnc3s2)c1`, the inhibition was 39% (active).

Turning to `COc1ccc(C(=O)Nc2ccccc2C(=O)N/N=C/c2ccccc2OC)cc1`, the inhibition is 56.6% (active). On to `O=[N+]([O-])c1ccc(C=Nc2ccc(Cl)cc2Cl)s1`, for which the inhibition is 69.8% (active). Turning to `COc1ccc(/C(C)=N/NC(=O)c2ccc3nc[nH]c3c2)cc1`, the inhibition was -11.2%. Consider `C=CS(=O)c1sc(Cl)c(N2CCOCC2)c1[N+](=O)[O-]` (stereo not given), for which the inhibition was 83.8% (active). As to `Cc1cccc(CN2CCC(CNC(=O)Nc3ccc(F)c(Cl)c3)CC2)c1`, the inhibition is 14.9%. In the case of `CCOC(=O)C1Cn2c(nc3c(c2=O)C(C)(CC)Cc2ccccc2-3)S1` (stereo not given), the inhibition was 10%. For the compound `CC(NC(=S)Nc1ccccc1)C1COc2ccccc2O1` (stereo not given), the inhibition was 37.4% (active). For the compound `Cn1c(-c2sccc2OCc2cccc(C(F)(F)F)c2)n[nH]c1=S`, the inhibition is 25.1%. Then `Cc1cc(C)n(-c2nc(SCC(=O)N3CCCC3)c3c4c(sc3n2)CCCC4)n1`, with 40.1% (active). As for `CCOC(=O)Cc1csc(SCC(=O)NC(C)C23CC4CC(CC(C4)C2)C3)n1` (stereo not given), the inhibition is 40.4% (active). The value for `COc1cc(NS(=O)(=O)c2ccc3ccccc3c2)c2ncccc2c1` was 27.8%; that for `CCOC(=O)c1c(-c2ccccc2)oc2ccc(OCC(=O)NN)cc12` was 15.6%; that for `O=C(Nc1nc(-c2ccco2)c(-c2ccco2)s1)c1ccco1` was 65.9% (active). The value for `S=c1[nH]nc(CSCc2ccc(Cl)cc2Cl)n1-c1ccccc1` was 24.7%; that for `CCCCCCCCCCCCCCCC(=O)OC/C=C(C)/C=C/C=C(C)/C=C/C1=C(C)CCCC1(C)C` was 17.2%; that for `Cc1ccc(NC(=O)CCOc2ccccc2)cc1S(=O)(=O)Nc1ccccc1Cl` was 29.1%. Then `COc1cc(/C=C2/C(=O)ON=C2C)ccc1OCc1ccccc1F`, with 26.9%; and `Cc1[nH]n(-c2ccc([N+](=O)[O-])cc2)c(=O)c1C=NCCN1CCN(C(=O)c2ccccc2F)CC1`, with 40.4% (active). On to `O=C(Nc1nnc(SCc2c(Cl)cccc2Cl)s1)C1CCCO1` (stereo not given), for which the inhibition is 37% (active). For `Cc1ccccc1Nc1nnc(SCC(=O)c2cc3ccccc3o2)s1`, the inhibition was 33.8% (active).

`CC(C)c1nccn1S(=O)(=O)c1cc([N+](=O)[O-])ccc1Cl`: the inhibition is 28.7%. The value for `C[C@@H](NC(=O)OC(C)(C)C)c1nnc(S(=O)(=O)Cc2ccccc2)o1` was 48.3% (active). Then `CC1=CC(C)(C)Nc2ccc(OC(=O)CN3C(=O)C4CCCCC4C3=O)cc21` (stereo not given), with 22.8%. On to `CC(=NCc1ccco1)c1c(C(F)(F)F)[nH]n(-c2nc3ccccc3s2)c1=O`, for which the inhibition was 63.5% (active). The value for `CSc1nnc(NC(=O)c2nc(S(=O)(=O)Cc3ccc(C)cc3)ncc2Cl)s1` was -0.5%; that for `COc1ccc(NC(=S)N2N=CCC2c2ccccc2)cc1` (stereo not given) was 16.2%; that for `COc1ccc(Cn2c(-c3ccc(Cl)cc3)c[n+]3ccccc23)cc1` was 32.9% (active). In the case of `COc1ccc2nc(Nc3nc4cc5c(cc4s3)OCCO5)sc2c1`, the inhibition was 1.5%. In the case of `CCOC(=O)c1c(-c2ccccc2)oc2cc(Br)c(O)cc12`, the inhibition was 39.4% (active). As to `CCCc1cc(-c2nc(-c3ccc(C)cc3)cs2)ccn1`, the inhibition is 34.8% (active). The value for `Fc1cccc(Cl)c1CSc1ccc(-c2ccco2)nn1` was 39.5% (active); that for `c1ccc(-c2nnc3n2NC(c2ccc4c(c2)OCO4)S3)cc1` (stereo not given) was 34% (active). Then `CC(C)CCNC(=O)c1ccc2c(Cl)c3c(nc2c1)CCC3`, with 35% (active); and `C/C(=N/NC(=O)c1cc(Cl)ccc1O)C12CC3CC(CC(C3)C1)C2`, with 34.1% (active); and `CCN1/C(=C\c2ccc3ccccc3[n+]2CC)Sc2cc(C)ccc21`, with 59% (active).

For `CCc1ccc(C(=O)NC(=S)Nc2ccccc2N2CCOCC2)cc1`, the inhibition is 17.1%. Then `O=C(NC1CCCCC1)c1ccc(-c2ccc(Cl)cc2)o1`, with 39% (active); and `COc1ccccc1NC(=O)C1=C(C)Nc2nnnn2C1c1cccc(Br)c1` (stereo not given), with 28.7%.

With `O=C(CCc1ccccc1)Nc1ncc([N+](=O)[O-])s1`, the inhibition is 25%. `CCc1ccc2oc(-c3ccc(N)cc3)nc2c1`: the inhibition is 41.8% (active). The value for `CCSC1=C(C#N)C(=O)n2c1cc1c2CCCC1` was 52.3% (active); that for `COc1ccc(/C=C2/SC(=O)N(CCCCCC(=O)Nc3ccccc3C(=O)O)C2=S)cc1` was 4.8%; that for `Cc1ccc2c(c1)c1ncnc(N3CCc4ccccc4C3)c1n2C` was 22.1%.

On to `Cc1nc(-c2ccc(Cl)cc2)sc1C(=O)CBr`, for which the inhibition was 55.2% (active).

In the case of `Cc1nonc1C(=O)N/N=C/c1ccc(O)cc1`, the inhibition is 44.9% (active). Then `CN(C(=O)CC(NC(=O)c1ccccc1)(c1ccccc1)c1ccccc1)c1ccccc1`, with 31.1% (active). As to `CC1CCCC(C)N1C(=O)CN1CCN(c2nc(-c3ccc(F)cc3)cs2)CC1` (stereo not given), the inhibition is 37.2% (active). Consider `CC(C)CC(=O)NC(=S)Nc1ccc(F)cc1F`, for which the inhibition was 24.9%.

Consider `CCOC(=O)c1c(N)nn(C(=O)c2ccccc2)c1-c1ccccc1`, for which the inhibition was 16.3%.

`COc1ccc(CCNCc2c(-c3ccccc3)n(C)c3ccccc23)cc1`: the inhibition is 19.6%. `Cc1ccccc1OCC(=O)Nc1ccc(N2CCN(C(=O)C(C)C)CC2)c(Cl)c1`: the inhibition was 66.9% (active).

(Values after PubChem BioAssay AID463213 (Sanford-Burnham Center for Chemical Genomics, 2010).)
